Data reported in PubChem BioAssay (NCI).
Compounds without any hit were thinned out: in the full panel of roughly 79,000, 15% have a hit. Unmarked numbers belong to inactive results. The source made the active and inactive calls. No stated cut-off is given here; in the data, active means growth inhibition above about 70%; inactive means the rest.

Legend:
[1] = NCI Yeast Anticancer Drug Screen. Data for the rad50 strain (AID 155);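 further: 0% = growth of vehicle-only cultures of the same strain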; settings: S. cerevisiae rad50 strain growth inhibition, stronger effect = higher value
How it was run: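 Cells are treated with compound, grown, and their growth is then scored against vehicle-only cultures of the same repair-deficient yeast strain.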

[2] = NCI Yeast Anticancer Drug Screen. Data for the mec2-1 strain (AID 157); settings: S. cerevisiae mec2-1 strain, stronger effect = higher value
How it was run: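 mec2-1 yeast strain, carrying an alteration in DNA damage repair or cell cycle control, was exposed to compounds; growth inhibition was measured relative to vehicle-treated controls.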

[3] = NCI Yeast Anticancer Drug Screen. Data for the sgs1 mgt1 strain (AID 161);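 further: 0% = growth of cultures given vehicle only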; settings: S. cerevisiae sgs1 mgt1 strain, stronger effect = higher value
How it was run: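 Percent growth inhibition was derived by comparing compound-exposed mutant yeast with vehicle-exposed cultures. The strain carries alterations in DNA damage repair.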

[4] = NCI Yeast Anticancer Drug Screen. Data for the cln2 rad14 strain (AID 165);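 further: 0% = growth equal to vehicle treated cultures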; settings: S. cerevisiae cln2 rad14 strain, stronger effect = higher value
How it was run: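 Yeast carrying cln2 and rad14 alterations (cell cycle control and DNA damage repair) were exposed to compounds. Growth inhibition was measured against vehicle-treated controls.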

[5] = NCI Yeast Anticancer Drug Screen. Data for the bub3 strain (AID 167); settings: S. cerevisiae bub3 mutant strain, stronger effect = higher value
How it was run: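 Part of a panel of yeast mutants defective in DNA damage repair or cell cycle regulation. Each strain is grown with compound, and inhibition is calculated relative to solvent-treated cultures.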

[6] = NCI Yeast Anticancer Drug Screen. Data for the mlh1 rad18 strain (AID 175); settings: S. cerevisiae mlh1 rad18 strain growth inhibition, stronger effect = higher value
How it was run: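 Growth inhibition of the yeast strain was measured after compound exposure and expressed relative to vehicle-treated controls. The strain carries defined defects in DNA damage repair.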

[7] = at 5.0 µM (retest, dose inferred, filed as 0.5)
[8] = at 50.0 µM (retest, dose inferred, filed as 5.0)

For `[CH3][Sn]([CH3])([S]CCS(=O)(=O)O)[S]CCS(=O)(=O)O`, the growth inhibition [1, 7] was 10%, the growth inhibition [1, 8] was 7% and the growth inhibition ([1]; at 50.0 µM) was 33.5%. For the same molecule, the growth inhibition [2, 7] was 9%, the growth inhibition [2, 8] was 11% and the growth inhibition ([2]; at 50.0 µM) was 7.1%. For the same molecule, the growth inhibition [3, 7] was -38%, the growth inhibition [3, 8] was -30% and the growth inhibition ([3]; at 50.0 µM) was -9.75%. The growth inhibition [4, 7] was -10%, the growth inhibition [4, 8] was -12% and the growth inhibition ([4]; at 50.0 µM) was -5.95%. For the same molecule, the growth inhibition [5, 7] was -20%, the growth inhibition [5, 8] was -24% and the growth inhibition ([5]; at 50.0 µM) was -12.2%. For the same molecule, the growth inhibition [6, 7] was 14%, the growth inhibition [6, 8] was 11% and the growth inhibition ([6]; at 50.0 µM) was -61.6%.

With `Cc1cccc(C)c1N=C(N)N[N+](=O)[O-]` the growth inhibition [1, 7] was 45%, the growth inhibition [1, 8] was 96% (active) and the growth inhibition ([1]; at 50.0 µM) was 89.5% (active). The growth inhibition [2, 7] was 53%, the growth inhibition [2, 8] was 97% (active) and the growth inhibition ([2]; at 50.0 µM) was 90.3% (active). For the same molecule, the growth inhibition [3, 7] was 90% (active), the growth inhibition [3, 8] was 98% (active) and the growth inhibition [4, 7] was 57%. For the same molecule, the growth inhibition [4, 8] was 98% (active), the growth inhibition [5, 7] was 27% and the growth inhibition [5, 8] was 97% (active). For the same molecule, the growth inhibition [6, 7] was 33%, the growth inhibition [6, 8] was 99% (active) and the growth inhibition ([6]; at 50.0 µM) was 88% (active).

With `ClCC[Se](Cl)(Cl)c1ccccc1` the growth inhibition [1, 7] was 33%, the growth inhibition [1, 8] was 75% (active) and the growth inhibition ([1]; at 50.0 µM) was 42.9%. It also gave a growth inhibition [2, 7] of 19%, a growth inhibition [2, 8] of 20% and a growth inhibition ([2]; at 50.0 µM) of 55.6%. The growth inhibition [3, 7] was 29%, the growth inhibition [3, 8] was 48% and the growth inhibition ([3]; at 50.0 µM) was 72% (active). It also gave a growth inhibition [4, 7] of 25%, a growth inhibition [4, 8] of 44% and a growth inhibition ([4]; at 50.0 µM) of 60.5%. For the same molecule, the growth inhibition [6, 7] was 33%, the growth inhibition [6, 8] was 68% and the growth inhibition ([6]; at 50.0 µM) was 86.2% (active).

With `CNP1(=O)OC(c2ccccc2)=CCN1CCCl` (centres undefined) the growth inhibition [1, 7] was 3%, the growth inhibition [1, 8] was -1% and the growth inhibition ([1]; at 50.0 µM) was 76.3% (active). It also gave a growth inhibition [2, 7] of -2%, a growth inhibition [2, 8] of 10% and a growth inhibition ([2]; at 50.0 µM) of 47.6%. It also gave a growth inhibition [4, 7] of 0%, a growth inhibition [4, 8] of 6% and a growth inhibition ([4]; at 50.0 µM) of -30.3%. For the same molecule, the growth inhibition [5, 7] was 0%, the growth inhibition [5, 8] was -2% and the growth inhibition ([5]; at 50.0 µM) was 23.9%. For the same molecule, the growth inhibition [6, 7] was 0%, the growth inhibition [6, 8] was 5% and the growth inhibition ([6]; at 50.0 µM) was 71.2% (active).

For `COc1ccccc1C(Cc1ccc(N2C(N)=NC(N)=NC2(C)C)cc1)C(=O)Nc1ccc(S(=O)(=O)F)cc1` (centres undefined), the growth inhibition [1, 7] was 3%, the growth inhibition [1, 8] was 15% and the growth inhibition ([1]; at 50.0 µM) was 90.1% (active). For the same molecule, the growth inhibition [2, 7] was 12%, the growth inhibition [2, 8] was 2% and the growth inhibition ([2]; at 50.0 µM) was 95% (active). For the same molecule, the growth inhibition [3, 7] was 1%, the growth inhibition [3, 8] was 22% and the growth inhibition ([3]; at 50.0 µM) was 99.2% (active). For the same molecule, the growth inhibition [4, 7] was -2%, the growth inhibition [4, 8] was -5% and the growth inhibition ([4]; at 50.0 µM) was 55.4%. For the same molecule, the growth inhibition [5, 7] was -3%, the growth inhibition [5, 8] was -4% and the growth inhibition ([5]; at 50.0 µM) was 98.8% (active). For the same molecule, the growth inhibition [6, 7] was 2%, the growth inhibition [6, 8] was 18% and the growth inhibition ([6]; at 50.0 µM) was 99% (active).

In the case of `O=C1C=Cc2ccccc2C1=O`, the growth inhibition [1, 7] is reported as 29%, the growth inhibition [1, 8] is reported as 87% (active) and the growth inhibition ([1]; at 50.0 µM) is reported as 83.6% (active). The growth inhibition [2, 7] was 32%, the growth inhibition [2, 8] was 95% (active) and the growth inhibition ([2]; at 50.0 µM) was 88.8% (active). For the same molecule, the growth inhibition [4, 7] was 18%, the growth inhibition [4, 8] was 87% (active) and the growth inhibition ([4]; at 50.0 µM) was 46.3%. For the same molecule, the growth inhibition [5, 7] was 36%, the growth inhibition [5, 8] was 97% (active) and the growth inhibition ([5]; at 50.0 µM) was 91.9% (active). For the same molecule, the growth inhibition [6, 7] was 31%, the growth inhibition [6, 8] was 96% (active) and the growth inhibition ([6]; at 50.0 µM) was 94.9% (active).

With `O=C([CH-]C(=O)c1ccccc1)c1ccccc1.O=C([CH-]C(=O)c1ccccc1)c1ccccc1.[Nd+3].[OH-].[OH3+]` the growth inhibition [1, 7] was 34%, the growth inhibition [1, 8] was 34% and the growth inhibition ([1]; at 50.0 µM) was 92.2% (active). The growth inhibition [2, 7] was 11%, the growth inhibition [2, 8] was 11% and the growth inhibition ([2]; at 50.0 µM) was 93.7% (active). The growth inhibition [3, 7] was 38%, the growth inhibition [3, 8] was 38% and the growth inhibition ([3]; at 50.0 µM) was 94.2% (active). For the same molecule, the growth inhibition [5, 7] was 36%, the growth inhibition [5, 8] was 36% and the growth inhibition ([5]; at 50.0 µM) was 92.2% (active). For the same molecule, the growth inhibition [6, 7] was 30%, the growth inhibition [6, 8] was 30% and the growth inhibition ([6]; at 50.0 µM) was 89.8% (active).

With `O=C(c1ccccc1)c1c(CC(O)c2cccnc2)n(C(=O)c2ccccc2)c2ccccc12` (centres undefined) the growth inhibition [1, 7] was 6%, the growth inhibition [1, 8] was 96% (active) and the growth inhibition ([1]; at 50.0 µM) was 91% (active). For the same molecule, the growth inhibition [2, 7] was 3%, the growth inhibition [2, 8] was 96% (active) and the growth inhibition ([2]; at 50.0 µM) was 89.2% (active). For the same molecule, the growth inhibition [3, 7] was 13%, the growth inhibition [3, 8] was 97% (active) and the growth inhibition ([3]; at 50.0 µM) was 90.7% (active). For the same molecule, the growth inhibition [4, 7] was 19%, the growth inhibition [4, 8] was 96% (active) and the growth inhibition ([4]; at 50.0 µM) was 56.5%. For the same molecule, the growth inhibition [5, 7] was -5%, the growth inhibition [5, 8] was 97% (active) and the growth inhibition ([5]; at 50.0 µM) was 87.9% (active). For the same molecule, the growth inhibition [6, 7] was 2%, the growth inhibition [6, 8] was 94% (active) and the growth inhibition ([6]; at 50.0 µM) was 91% (active).

In the case of `C=CCc1cc(Cl)ccc1OC(=O)N(C)C`, the growth inhibition [1, 7] is reported as 5%, the growth inhibition [1, 8] is reported as -2% and the growth inhibition ([1]; at 50.0 µM) is reported as -7.75%. It also gave a growth inhibition [2, 7] of 5%, a growth inhibition [2, 8] of -4% and a growth inhibition ([2]; at 50.0 µM) of 3.45%. For the same molecule, the growth inhibition [3, 7] was 5%, the growth inhibition [3, 8] was -2% and the growth inhibition ([3]; at 50.0 µM) was -6.55%. It also gave a growth inhibition [5, 7] of 0%, a growth inhibition [5, 8] of -21% and a growth inhibition ([5]; at 50.0 µM) of -11.8%. The growth inhibition [6, 7] was 0%, the growth inhibition [6, 8] was -1% and the growth inhibition ([6]; at 50.0 µM) was 31.8%.

With `[Cl-].[Cl-].[Cl-].[O-]c1cccc2cccnc12.[O-]c1cccc2cccnc12.[O]=[Mo]` the growth inhibition [1, 7] was 96% (active), the growth inhibition [1, 8] was 96% (active) and the growth inhibition ([1]; at 50.0 µM) was 87.5% (active). The growth inhibition [2, 7] was 73% (active), the growth inhibition [2, 8] was 73% (active) and the growth inhibition ([2]; at 50.0 µM) was 91.4% (active). For the same molecule, the growth inhibition [4, 7] was 96% (active), the growth inhibition [4, 8] was 96% (active) and the growth inhibition ([4]; at 50.0 µM) was 88.6% (active). For the same molecule, the growth inhibition [5, 7] was 64%, the growth inhibition [5, 8] was 64% and the growth inhibition ([5]; at 50.0 µM) was 90.4% (active). For the same molecule, the growth inhibition [6, 7] was 72% (active), the growth inhibition [6, 8] was 72% (active) and the growth inhibition ([6]; at 50.0 µM) was 87.7% (active).
